Assay results as given in PubChem BioAssay (NCI).
The panel holds about 83,000 compounds, 20% with a hit somewhere; the sample as a whole holds those more often.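 Growth was measured after 48 h exposure to one concentration of compound in 96-well plates. Values under 10 count as active.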 A number with no mark means an inactive call. The source made the active and inactive calls.

Key:
Test in all cases: NCI-60 one-dose screen, 48 h (100 = growth as untreated, 0 = no growth, -100 = all killed)
Details in all cases: 10 µM
[1] = system: HT29 colon
[2] = system: SNB-75 CNS
[3] = system: SNB-19 CNS
[4] = system: U251 CNS
[5] = system: PC-3 prostate
[6] = system: SK-MEL-5 melanoma
[7] = system: UACC-62 melanoma
[8] = system: LOX IMVI melanoma
[9] = system: SK-MEL-28 melanoma
[10] = system: SK-MEL-2 melanoma

SMILES | growth [1] | growth [2] | growth [3] | growth [4] | growth [5] | growth [6] | growth [7] | growth [8] | growth [9] | growth [10]
CN1CCCNc2c(c(=O)c2=O)NCCCN(C)CCCNc2c(c(=O)c2=O)NCCCN(C)CCCNc2c(c(=O)c2=O)NCCCN(C)CCCNc2c(c(=O)c2=O)NCCCN(C)CCCNc2c(c(=O)c2=O)NCCCN(C)CCCNc2c(c(=O)c2=O)NCCCN(C)CCCNc2c(c(=O)c2=O)NCCC1 | 59.3% | 84.3% | 40.5% | 15.2% | 77.5% | 39.6% | 43.7% | 58.1% | 22.6% | 76.6%
COc1ccc(OC)c(/C=C/c2nc(SC)n(-c3ccc(Cl)cc3)n2)c1 | 90.3% | 72.1% | 81.4% | 78.1% | 38.9% | 53.4% | 49.5% | 83.3% | 85.1% | 88.5%
Clc1cc2c(c(CSc3nc4ccccc4n4cccc34)c1)OCOC2 | 88.3% | 62% | 107% | 85.9% | 60.5% | 83.7% | 112% | 87.5% | 92.8% | 79.7%
CCN(CC)CCC(CNc1c(C)cnc2cc(Cl)ccc12)c1ccc(Cl)c(Cl)c1 (stereo not drawn) | 11.6% | 59.2% | 71.7% | 46.4% | 49.4% | -92.3% (active) | -48.5% (active) | 37.8% | -75.3% (active) | 107%
O=C1/C(=C/c2ccc(Cl)cc2)SC(=Nc2ccc(Cl)cc2)N1Cc1nc2ccccc2[nH]1 | 97% | 27.1% | 75% | 76.2% | 41.6% | 81.3% | 64.6% | 78% | 92.6% | 88.4%
Cc1ccc(C(=O)Nc2cccc(F)c2)cc1NC(=O)C1(c2ncnc3[nH]ccc23)CC1 | 52.5% | 95.8% | 120% | 93.6% | 92.2% | 74.3% | 54.5% | 42.1% | 83.3% | 14.5%
COc1cc(-c2cc(C(=O)N3CCN(C(=O)c4ccccc4NCc4ccco4)CC3)nc3cc(-c4ccccc4)nn23)cc(OC)c1OC | 1.33% (active) | 8.05% (active) | 45.4% | 24.7% | 15.8% | 3.81% (active) | 39.7% | 30% | 59.3% | 10.5%
CSc1nc(=O)n(Cc2ccc(Cl)cc2)c(=O)[nH]1 | 109% | 74.6% | 108% | 94.6% | 101% | 110% | 112% | 96.8% | 107% | 116%
COc1ccc2c(c1)C(=O)c1c-2c(OCCN(C)C)nc2ccccc12 | 12.2% | 47.2% | 42.9% | 21.1% | 47.2% | 37.4% | 52.4% | -41.8% (active) | 64.9% | 16.5%
CC/C(=C(/c1ccc(OCCN(C)C)cc1)c1ccc(OC(=O)CCC(=O)c2c(C)[nH]c(/C=C3\N=C(c4ccc[nH]4)C=C3OC)c2C)cc1)c1ccccc1 | 6.7% (active) | 28.3% | 72.7% | 12.5% | 19.3% | 2.36% (active) | -13.8% (active) | -45% (active) | 62.1% | -11.4% (active)
CC(C)(Cl)CCC1=C(Cl)C(=O)c2ccccc2C1=O | 115% | 30.7% | 89% | 49.9% | 32.8% | -34.8% (active) | 2.45% (active) | 20.6% | 56.9% | 79.1%
CC(=O)[C@H]1CC[C@H]2[C@@H]3CCC4=CC(=O)C=C[C@]4(C)[C@H]3CC[C@]12C | 96.2% | 90.3% | 114% | 95.1% | 87.7% | 82.5% | 80.3% | 88.6% | 109% | 102%
COc1cc(/C=C2\CCCC3=C2N=C2SC=NN2C3c2cc(OC)c(OC)c(OC)c2)cc(OC)c1OC (stereo not drawn) | 3.26% (active) | 19.7% | 46.4% | 8.08% (active) | 66.4% | 16.3% | -51.7% (active) | -36.9% (active) | 42.5% | 89.3%
Cc1cc(N(CCCNc2ccnc3cc(Cl)ccc23)Cc2ccc3c(c2)OCO3)nc(N2CCCCC2)n1 | -49.9% (active) | -26.5% (active) | 14.9% | -55% (active) | -34.6% (active) | -95.3% (active) | -54.7% (active) | -89% (active) | -81.9% (active) | -67.5% (active)
COc1cc(-c2nc(Nc3nc4ccccc4s3)[nH]c(=O)c2C#N)cc(OC)c1O | 110% | 88.6% | 96.1% | 105% | 101% | 106% | 102% | 106% | 110% | 105%
CCOC(=O)C1(CC(C)C)CCOC1=O (stereo not drawn) | 104% | 86.8% | 102% | 95.2% | 93.3% | 104% | 96.7% | 96.8% | 103% | 113%
O=C(Nc1cccc(-n2cc(-c3ccncc3)c(-c3cc(O)cc(Cl)c3)n2)c1)c1ccc(N2CCOCC2)c(C(F)(F)F)c1 | 16.9% | 23.1% | 12.1% | -9.64% (active) | 19.1% | 32.2% | 10.8% | -48.7% (active) | -52.4% (active) | 22.9%
CCN(CC)CCCC(C)Nc1nc(-c2ccc(OC)cc2)nc2cc(Cl)ccc12 (stereo not drawn) | 27.9% | 59.6% | 74.6% | 57% | 48.4% | 0.434% (active) | -46.9% (active) | 32.8% | -70% (active) | 98.2%
CC(C)(C)c1cc(Br)cc(C(C)(C)C)c1O | 113% | 95.7% | 104% | 99.8% | 94.4% | 102% | 99.3% | 99.1% | 112% | 118%
COc1cc(/C=N/NC(=O)c2ccccc2Nc2ccnc(C(F)(F)F)c2)ccc1O | 118% | 94.1% | 93.2% | 106% | 111% | 106% | 115% | 114% | 118% | 113%
CCN1Cc2c(/C=C/c3ccccc3)nc3ccc(OC)cc3c2N(c2cccc(Cl)c2)C1 | 64.2% | 63.6% | 93.3% | 76% | 20.2% | 20.6% | 52.3% | 73% | 95.9% | 77.5%
O=C(O)c1ccc(P(=O)(O)O)c([N+](=O)[O-])c1 | 101% | 87.1% | 107% | 95.1% | 97.7% | 95.3% | 108% | 102% | 110% | 117%
NC1=NC(=O)C(c2ccccc2)(c2ccccc2)S1 | 106% | 107% | 105% | 99.4% | 103% | 110% | 98.2% | 101% | 101% | 101%
COc1cc(/C=C2\Oc3cc(OCC(=O)c4ccccc4)ccc3C2=O)cc(OC)c1OC | 112% | 104% | 118% | 90.1% | 85.2% | 98.7% | 96.7% | 98.5% | 108% | 122%
COc1ccc2c(c1)O/C(=C\c1ccc([N+](=O)[O-])s1)C2=O | -12.3% (active) | 55.5% | 67.3% | 14.7% | 14% | 60% | 30.6% | 15.7% | 81.4% | 55.3%
C=C(NC(=O)C(=C)NC(=O)c1csc(C2=NC3c4csc(n4)C4NC(=O)c5csc(n5)C(C(C)(O)C(C)O)NC(=O)C5CSC(=N5)/C(=C/C)NC(=O)C(C(C)O)NC(=O)c5csc(n5)C3(CC2)NC(=O)C(C)NC(=O)C(=C)NC(=O)C(=C)NC(=O)C(C(C)C)NC2C=Cc3c(C(C)O)cc(nc3C2O)C(=O)OC4C)n1)C(N)=O (stereo not drawn) | -2.13% (active) | -10.9% (active) | 16.8% | -46% (active) | 9.64% (active) | -56.2% (active) | 5.94% (active) | -52.7% (active) |  | -17.7% (active)
CN(C)CCN1C(=O)c2cccc3cc(N)cc(c23)C1=O | 9.24% (active) | -5.61% (active) | 24.5% | 18.4% | 12.6% | 8.79% (active) | 13.3% | 6.24% (active) |  | 29.1%
